# Data reported in PubChem BioAssay.
# Several values for one entry are separate records, joined by “and”; a condition that tells them apart may be missing. Identical values can stand only once. Records with an inconclusive call do not appear. Activity calls are given as the source filed them.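 Rule for the calls, unless noted: active = compounds whose cell count with miR-34 switched on is under 0.7 times the count with it off; inactive = the rest.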
# Legend:
# [1] = sensitizers of A549 cells to miR-34 induction, primary screen, imaging, A549 dox-inducible miR-34, nuclei and caspase counts (AID 1347080); conditions: A549 miR-34 inducible, Hoechst nuclei count, 48 h
# [2] = survival rescue of mitochondrial mutant cells in low glucose, primary screen, MELAS cybrids, Rieske KO mouse fibroblasts, CellTiter-Glo (AID 1508586;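 active = mean z-score across replicates of 1.96 or higher in either the MELAS or the Rieske mutant cell line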;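 note: z relative to plate mean and SD of compound and empty wells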)
# [3] = viability rescue of complex I mutant cybrids, primary screen, cell-based, galactose medium, ATP luminescence (AID 1645843;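 active = z-score of at least 1.8 in each of two replicates, scored against plate mean and spread of sample wells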;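 note: positive z means more ATP and so rescue of galactose-driven cybrid death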); conditions: complex I mutant cybrid cells, 72 h, stronger effect = higher value
# [4] = liver-stage malaria parasite growth inhibition, primary screen, cell-based, HepG2, luciferase luminescence, HepG2 viability (AID 624349; in the data active = parasite load remaining mostly below about 12%, no sharp cut-off; inactive = mostly above about 10%;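 note: 100% = mean of DMSO negative control wells on the same plate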); conditions: P. berghei liver stage in HepG2, luciferase luminescence, concentration not given here; parasite load remaining: stronger effect = lower value; viability: measured here: HepG2 viability without parasites
# [5] = circadian clock period modulators, cell-based, LOPAC library, luminescence reporter (AID 2774; call rule not given here;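 note: values are relative to mean of DMSO wells on each plate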); conditions: circadian reporter cells, at 7 µM, actives lie on both sides
# [6] = test system: Hepatitis C virus NS3 helicase; assay: HCV NS3 helicase inhibitors, primary screen, biochemical, fluorescence polarization, LOPAC1280 library (AID 687035; in the data active = inhibition above about 37%); conditions: Purified HCV NS3 helicase, Cy5-dT15 ssDNA binding fluorescence polarization; stronger effect = higher value; concentration not given here
# [7] = Cy5 fluorescence quenching or enhancement artefacts, artefact control for HCV NS3 helicase inhibitor project, biochemical, LOPAC1280 (AID 687037; call rule not given here); conditions: Cy5-DNA-NS3h complex fluorescence interference counterscreen
# [8] = biological target: ATP-dependent translocase ABCB1 (Homo sapiens) (UniProt P08183); assay: MDR1 (ABCB1) efflux transporter inhibition, cell-based (AID 377; in the data active = fluorescence slope change above about 50%); conditions: MDR1-expressing cells, fluorescent substrate accumulation slope; stronger effect = higher value; concentration not given here
# [9] = stronger effect = lower value, cell number ratio, induced over uninduced
# [10] = measured here: relative caspase fold change +Dox/-Dox
# [11] = measured here: total cells with miR-34 induction, stronger effect = lower value
# [12] = measured here: total cells without miR-34 induction
# [13] = MELAS cybrid survival, CellTiter-Glo 48 h, stronger effect = higher value
# [14] = Rieske KO mouse fibroblast survival, CellTiter-Glo 72 h
# Chain of ATP-dependent translocase ABCB1 (Homo sapiens) (P08183 whole entry, looked up): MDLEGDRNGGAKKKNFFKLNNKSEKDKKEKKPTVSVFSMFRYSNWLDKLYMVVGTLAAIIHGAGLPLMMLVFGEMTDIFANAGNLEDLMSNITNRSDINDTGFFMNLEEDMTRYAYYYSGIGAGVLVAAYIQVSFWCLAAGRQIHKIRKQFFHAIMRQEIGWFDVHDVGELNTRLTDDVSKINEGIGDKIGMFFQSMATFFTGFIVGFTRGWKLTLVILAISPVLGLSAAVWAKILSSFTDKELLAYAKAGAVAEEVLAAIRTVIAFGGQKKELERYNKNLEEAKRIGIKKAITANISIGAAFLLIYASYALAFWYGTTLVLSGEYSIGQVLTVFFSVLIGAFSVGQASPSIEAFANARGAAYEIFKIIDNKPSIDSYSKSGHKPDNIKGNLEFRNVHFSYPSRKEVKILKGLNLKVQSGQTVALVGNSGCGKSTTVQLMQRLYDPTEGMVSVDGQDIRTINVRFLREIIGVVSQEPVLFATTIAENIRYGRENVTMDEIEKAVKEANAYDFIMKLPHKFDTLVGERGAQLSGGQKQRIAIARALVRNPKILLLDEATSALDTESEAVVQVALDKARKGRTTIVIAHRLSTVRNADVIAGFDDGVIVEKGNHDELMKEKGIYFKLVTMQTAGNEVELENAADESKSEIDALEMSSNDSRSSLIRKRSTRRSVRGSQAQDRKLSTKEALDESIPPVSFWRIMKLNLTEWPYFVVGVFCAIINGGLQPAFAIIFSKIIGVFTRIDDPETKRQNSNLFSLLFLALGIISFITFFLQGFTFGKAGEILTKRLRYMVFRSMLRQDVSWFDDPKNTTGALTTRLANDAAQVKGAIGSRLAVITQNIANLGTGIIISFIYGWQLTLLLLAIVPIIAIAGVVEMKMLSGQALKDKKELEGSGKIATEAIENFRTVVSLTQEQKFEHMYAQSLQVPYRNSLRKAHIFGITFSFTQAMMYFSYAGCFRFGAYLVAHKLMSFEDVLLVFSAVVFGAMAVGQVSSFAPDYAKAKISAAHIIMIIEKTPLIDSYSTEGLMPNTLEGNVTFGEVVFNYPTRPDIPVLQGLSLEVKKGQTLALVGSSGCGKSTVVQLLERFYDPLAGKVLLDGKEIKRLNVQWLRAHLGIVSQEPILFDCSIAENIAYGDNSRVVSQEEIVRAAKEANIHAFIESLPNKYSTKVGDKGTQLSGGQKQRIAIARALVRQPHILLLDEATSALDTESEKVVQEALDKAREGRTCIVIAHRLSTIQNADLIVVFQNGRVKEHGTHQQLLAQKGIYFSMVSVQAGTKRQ
Structure (SMILES),"fold change [1, 9]","fold change [1, 10]","cell count [1, 11]","cell count [1, 12]","z-score [2, 13]","z-score [2, 14]",z-score [3],parasite load remaining [4],viability [4] [%],period change [5],inhibition [6],fluorescence ratio (interference) [7],fluorescence slope change [8]
COc1ccc(OC)c(-c2nc3ccccc3o2)c1,0.826 (inactive),1.28,6950,8410,0.0538 (inactive),0.572,-0.51 (inactive),–,–,–,–,–,–
COc1ccc(CSc2nnc(-c3ccc4c(c3)OCO4)o2)cc1F,0.89 (inactive),0.327,8570,9630,0.835 (inactive),-0.403,1.06 (inactive),–,–,–,–,–,–
CS(=O)(=O)Nc1ccc(C(=O)O)cc1,0.918 (inactive),0.714,8860,9650,0.13 (inactive),-0.244,0.365 (inactive),–,–,–,–,–,–
Cc1cnc(NCCCn2cccn2)nc1-c1cnn(C)c1,0.862 (inactive),1.64,9190,10700,-0.223 (inactive),-0.0144,-0.51 (inactive),–,–,–,–,–,–
O=C(O)c1ccc(-c2ccc([N+](=O)[O-])cc2Cl)o1,0.876 (inactive),0.203,8260,9440,0.0167 (inactive),-0.308,0.255 (inactive),–,–,–,–,–,–
Cn1nc(NC(=O)Cn2cc(-c3nccc4occc34)cn2)c2ccccc21,0.83 (inactive),2.06,7280,8770,0.277 (inactive),-0.242,-0.345 (inactive),–,–,–,–,–,–
CC(=O)c1sc(Nc2ccccc2)nc1C,0.911 (inactive),0.648,8310,9120,3.09 (active),-0.213,0.63 (inactive),–,–,–,–,–,–
Nc1ccn(C2OC(CO)C(O)C2O)c(=O)n1 (stereo unspecified),1.14 (inactive) and 0.906 (inactive),0.982 and 0.86,2260 and 7940,1990 and 8760,-0.137 (inactive),-0.441,-1.19 (inactive),–,–,–,–,–,–
Cc1nn(C)cc1-c1ccnc(NC2CCOC(C)(C)C2)n1 (stereo unspecified),0.847 (inactive),2.06,8460,9990,-0.0523 (inactive),-0.494,-0.56 (inactive),–,–,–,–,–,–
O=C(O)CC(O)CC(O)C=Cc1c(C2CC2)nc2ccccc2c1-c1ccc(F)cc1 (stereo unspecified),0.905 (inactive) and 0.948 (inactive),0.849 and 0.847,771 and 1550,852 and 1630,1.33 (inactive),-0.125,-1.86 (inactive),–,–,–,–,–,–
CCc1ccc(CNC(=O)Nc2nc(C)n(C(C)C)n2)nc1,0.86 (inactive),1.49,7770,9030,0.0188 (inactive),0.8,-0.525 (inactive),–,–,–,–,–,–
NS(=O)(=O)c1ccc(F)cc1,0.896 (inactive),0.251,9050,10100,0.294 (inactive),-0.158,0.18 (inactive),–,–,–,–,–,–
Nc1ccc(Sc2ccc(N3C(=O)c4ccc(N)cc4C3=O)cc2)cc1,0.816 (inactive),1.86,8200,10000,0.874 (inactive),0.253,-0.975 (inactive),–,–,–,–,–,–
CC(C)SC1OC(CO)C(O)C(O)C1O (stereo unspecified),0.887 (inactive),0.478,8290,9350,-0.322 (inactive),-0.813,0.635 (inactive),–,–,–,–,–,–
O=C1CCNC(=O)N1,0.882 (inactive),0.303,8710,9870,0.298 (inactive),0.144,0.585 (inactive),–,–,–,–,–,–
CC(=O)NCC(=O)N1CCN(Cc2ccc3c(c2)OCO3)C(=O)C1,0.905 (inactive),1.72,8860,9790,0.0526 (inactive),-0.343,-0.565 (inactive),–,–,–,–,–,–
O=C(O)CCCNC(=O)NC1CCCCC1,0.89 (inactive),0.215,8970,10100,0.354 (inactive),-0.267,0.455 (inactive),–,–,–,–,–,–
NS(=O)(=O)c1ccc(C(=O)NCCn2cccn2)cc1,0.945 (inactive),1.97,9500,10100,-0.281 (inactive),-0.563,-0.555 (inactive),–,–,–,–,–,–
CNC(=O)c1ccccc1-c1cccc2ccccc12,0.918 (inactive),0.701,8250,8980,-0.403 (inactive),-0.242,-0.535 (inactive),–,–,–,–,–,–
O=[N+]([O-])c1ccc2[nH]ncc2c1,0.885 (inactive),0.558,8690,9820,0.727 (inactive),-0.415,-0.195 (inactive),–,–,–,–,–,–
Cc1nn(C)cc1-c1ccnc(N2CCCN(c3ccccc3)CC2)n1,0.823 (inactive),0.527,5610,6820,-1.06,3.98,2.46 (active),–,–,–,–,–,–
Nc1nc(-c2ccoc2)c2[nH]cnc2n1,0.933 (inactive),1.81,9520,10200,-0.0543 (inactive),-0.319,-0.485 (inactive),–,–,–,–,–,–
CCCCn1c(=O)c2c(ncn2CC(C)=O)n(CCCC)c1=O,0.978 (inactive),1.23,10200,10400,0.541 (inactive),0.0406,0.875 (inactive),49% (inactive),100,–,–,–,–
CC(C)NC[C@@H](O)c1ccc(O)c(O)c1,1.04 (inactive) and 0.887 (inactive),1.51 and 1.13,10500 and 9200,10100 and 10400,0.464 (inactive),-0.759,-1.29 (inactive),67.9% (inactive),93.2,-0.08 h (inactive),-5% (inactive),0.9 (inactive),–
CS(=O)(=O)c1ccc([C@@H](O)[C@@H](COC(=O)CN)NC(=O)C(Cl)Cl)cc1,0.967 (inactive),1.61,9390,9720,-0.278 (inactive),1.38,-1.12 (inactive),19.3% (inactive),69.5,–,–,–,–
Nc1nc(=O)n([C@@H]2CS[C@H](CO)O2)cc1F,0.911 (inactive),1.49,10100,11100,0.34 (inactive) and -0.461 (inactive),-0.0583 and -0.327,0.88 (inactive),56.6% (inactive),160,–,–,–,–
CC[C@]1(O)C[C@H]2CN(CCc3c([nH]c4ccccc34)[C@@](C(=O)OC)(c3cc4c(cc3OC)N(C)[C@H]3[C@@](O)(C(N)=O)[C@H](O)[C@]5(CC)C=CCN6CC[C@]43[C@@H]65)C2)C1,1.02 (inactive),1.58,1810,1780,-2.11,2.09,-1.99 (inactive),29.7% (inactive),79.5,–,–,–,–
CC#CCC(C)[C@H](O)/C=C/[C@@H]1[C@H]2C/C(=C/CCCC(=O)O)C[C@H]2C[C@H]1O (stereo partly specified),0.876 (inactive),1.59,8850,10100,-0.239 (inactive),-0.923,0.275 (inactive),12.8% (inactive),77.5,–,–,–,–
CN1[C@@H](C[C@H](O)c2ccccc2)CCC[C@H]1CC(=O)c1ccccc1,0.934 (inactive),1.15,9500,10200,-0.675 (inactive),-0.32,0.205 (inactive),53.1% (inactive),128,–,–,–,26.3% (inactive)
